Screening results: PubChem BioAssay, National Center for Advancing Translational Sciences (NCATS)
IL1B secr inh = blocks inflammasome-driven IL-1 beta release. AID 743279. actives 4.7% (n = 360,000). THP-1 LPS/ATP IL-1B secretion, AlphaLISA, 16 h; active compounds read low. activity change, % at 57.5 µM; in the data active means activity change below about -50%; inconclusive means mostly about -30% to -49%
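THP-1 cells pretreated 1 hr with compounds (up to 57.5 uM final), then stimulated with LPS (250 ng/mL final) plus ATP (1.25 mM final); secreted IL-1B measured by AlphaLISA after 16 hr, decreased signal indicating inhibition.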
DT40 TDP1 no CPT = qHTS for Inhibitors of human tyrosyl-DNA phosphodiesterase 1 (TDP1): qHTS in cells in absence of CPT; DT40 Tdp1-/- hTDP1 cells, no CPT, ATP luminescence, 48 h; Potency, µM (doses to about 46.2 µM), for the others: at the highest dose activity change, negative = growth inhibition, hits mostly inhibitors; AID 686978, 2013; actives 15% (n = 420,000); further: potency means the concentration at half of the fitted maximal effect; nearly all actives have a fitted effect of over 55% in size
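DT40 Tdp1-/-;hTDP1 cells, no CPT (DMSO vehicle only), 400 cells/well; compounds pin-transferred; ≥48 hr, 37 °C; CellTiter-Glo 30 min RT dark, luminescence read.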
DT40 TDP1 CPT = DT40-hTDP1 cell growth loss with CPT | chicken DT40 Tdp1-/-;hTDP1 cells + 20 nM CPT, ATP luminescence, 48 h | actives 12% (n = 420,000) | Potency, µM (series often up to 46.2 µM), for the others: at the highest dose activity change, negative = growth inhibition, most hits filed as inhibitors; further: potency means the concentration at half of the fitted maximal effect; nearly all actives have a fitted effect of over 55% in size
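Chicken DT40 Tdp1-/- cells stably complemented with human TDP1 were seeded at 400 cells/well in medium containing 20 nM camptothecin, exposed to pin-transferred compounds, and grown at 37 °C for at least 48 hr. Viability was read as ATP luminescence.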
HT1080 IDH1KD tx = kills HT-1080 cells with IDH1 knockdown; HT-1080 IDH1 knockdown viability, ATP luminescence, 48 h; Potency, µM (top dose mostly 46.1 µM), inactives show at the top dose activity, negative = toxicity, actives largely listed as cytotoxic; actives 2% (n = 360,000);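 further: potency means the concentration at half of the fitted maximal effect; 0% = DMSO wells and -100% = cell-free medium wells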
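In this qHTS, HT-1080 cells depleted of IDH1 are exposed for 48 h at 37 °C to compound titrations. Toxicity is scored from CellTiter-Glo luminescence, with DMSO as full viability and medium alone as none.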
HT1080NT lethal = kills 2HG-producing HT-1080-NT fibrosarcoma cells; Potency, µM (top dose mostly 46.1 µM), inactives show top-dose activity, negative = less viability, usual class: cytotoxic; actives 1.6% (n = 360,000); HT-1080-NT fibrosarcoma viability, CellTiter-Glo ATP luminescence, 48 h;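 further: NT is the 2HG producing partner of a matched IDH1 knockdown line; potency means the concentration at half of the fitted maximal effect; 0% = DMSO-treated cells and -100% = media-only wells without cells; nearly all actives have a fitted effect of over 55% in size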
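HT-1080-NT; 750 cells/well; 5% FBS RPMI; 48 h compound, 37 degrees C; CellTiter-Glo luminescence; curve fitting and curve-class assignment.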
ALOX12 inh = ALOX12 (human) lipoxygenase inhibition | P18054 | purified 12hLO, xylenol orange hydroperoxide absorbance | Potency, µM (highest dose often 108 µM), for inactives: top-dose activity change, negative = inhibition, usual class: inhibitors | actives 1.1% (n = 580,000); further: potency means the concentration at half of the fitted maximal effect
Target sequence (P18054 whole entry, looked up): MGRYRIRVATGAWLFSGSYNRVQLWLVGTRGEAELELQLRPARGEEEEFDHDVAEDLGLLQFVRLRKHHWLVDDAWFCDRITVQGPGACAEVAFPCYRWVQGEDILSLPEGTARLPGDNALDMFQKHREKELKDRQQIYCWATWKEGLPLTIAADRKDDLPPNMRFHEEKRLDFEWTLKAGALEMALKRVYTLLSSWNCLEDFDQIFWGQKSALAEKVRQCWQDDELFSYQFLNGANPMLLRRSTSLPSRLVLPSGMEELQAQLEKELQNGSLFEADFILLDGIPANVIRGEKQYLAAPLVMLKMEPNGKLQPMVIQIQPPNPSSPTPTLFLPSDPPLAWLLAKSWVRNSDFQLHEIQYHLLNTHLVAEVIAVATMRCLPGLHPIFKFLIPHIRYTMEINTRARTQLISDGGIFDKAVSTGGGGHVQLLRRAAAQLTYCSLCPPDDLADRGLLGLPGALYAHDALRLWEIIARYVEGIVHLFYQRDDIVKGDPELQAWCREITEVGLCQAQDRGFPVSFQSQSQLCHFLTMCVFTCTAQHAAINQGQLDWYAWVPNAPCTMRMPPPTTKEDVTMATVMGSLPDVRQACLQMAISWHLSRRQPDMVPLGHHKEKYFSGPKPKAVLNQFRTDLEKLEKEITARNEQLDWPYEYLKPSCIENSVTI
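Hydroperoxide product was detected by ferrous iron/xylenol orange as the 573 to 405 nm absorbance ratio. Arachidonic acid at 40 uM (final) was turned over for 30 min at room temperature by 150 nM human 12hLO, pH 7.0 Hepes buffer, after 15 min compound preincubation.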
Starred values were filed as active, the others as inactive; ? = inconclusive; / = no result given; [ ] = dose if it differs, or a comment. This excerpt belongs to a sample that is enriched for hits. Unless noted, the call rests on the fitted dose curve; in most records, active means well fitted curve in the direction sought with a large enough effect; inconclusive means small, poorly fitted or top-dose-only effect, or another doubt; inactive means no such curve, though single readings can be large; an effect the other way counts as inactive or inconclusive. Unless noted, on the % scale 0 is the no-effect control and ±100 the full control effect.

SMILES	IL1B secr inh	DT40 TDP1 no CPT	DT40 TDP1 CPT	HT1080 IDH1KD tx	HT1080NT lethal	ALOX12 inh
COc1cc2cc(C(=O)N/N=C/c3ccc(F)cc3)[nH]c2cc1OC	-11.4	-17.9%	-27.0%	0.6%	-0.4%	-5.8%
COc1ccc(NC(=O)CN(c2cc(C)cc(C)c2)S(=O)(=O)c2c(C)n[nH]c2C)cc1	-8.0	?	29.1µM*	?	?	5.4%
CCC(=O)N1CCc2sc(C(=O)NC3CCN(Cc4ccccc4)CC3)cc2C1	/	/	/	/	/	-1.4%
COc1ccc(C(=O)N2CCN(C3CCC(c4ccccc4)CC3)CC2)cc1OC (stereo unspecified)	-15.2	14.6µM*	20.6µM*	-19.7%	1.3%	-24.0%
CCN(CC)c1ccc(S(=O)(=O)N2CCOCC2)cc1NC(=O)C1CC1	0.0	-12.9%	-2.5%	6.4%	13.6%	195.9%
C=CCNc1nc(C)nc2c1CCN(C(=O)CNS(C)(=O)=O)CC2	/	/	/	/	/	1.9%
O=C(NC1CCCC1)c1cc(-c2ccc(Cl)cc2)nc2ccccc12	/	/	/	/	/	-8.2%
Cc1noc(-c2cc(Br)cc(Br)c2O)n1	/	/	/	/	/	-2.7%
COc1ccccc1-n1c2c(cc(C#N)c1=O)C(=O)CC(C)(C)C2	/	/	/	/	/	0.4%
O=C1NCCCCCCN(Cc2ccncc2)[C@@H]2CN(Cc3ccncc3)CC[C@@H]12	/	/	/	/	/	172.7%
COc1ccc(C(=O)/C(=C\c2ccc(Cl)cc2)c2nc3ccccc3o2)cc1	/	/	/	/	/	-19.7%
O=C(Nc1nc2ccc(Cl)cc2s1)c1ccc(N2CCCCC2)c([N+](=O)[O-])c1	?	20.6µM*	16.4µM*	2.9%	-1.0%	-4.9%
CCc1ccc(CCN2C(=O)c3ccccc3C2=O)nc1	26.2	0.4%	-3.0%	?	27.9%	4.2%
Cn1c2ccccc2c(=O)c2ccc(C#Cc3ccc(N)cc3)cc21	-28.0	16.4µM*	?	?	?	?
O=c1[nH]c2cc3c(cc2cc1CN(CCc1ccccc1)Cc1nnnn1CC1CCCO1)OCO3 (stereo unspecified)	-8.7	23.1µM*	?	-4.3%	0.8%[9.24 µM]	-7.5%
O=C(Nc1ccn(CCCN2CCN(Cc3cccc4ccccc34)CC2)c(=O)n1)OCc1ccccc1	?	18.4µM*	16.4µM*	-21.2%	?	?
CCOC(=O)c1c(-c2ccc(F)cc2)csc1NC(=O)c1c(-c2ccccc2)noc1C	-3.9	20.6µM*	?	?	-0.1%	-8.7%
COc1cc2cc(C#N)c(SCC(=O)N3CCOCC3)nc2cc1OC	-11.2	-36.5%	-6.2%	11.9%	12.8%	-17.5%
CC1CCCN(Cc2nc3c(c(=O)n(C)c(=O)n3C)n2Cc2c(F)cccc2Cl)C1 (stereo unspecified)	7.5	9.2µM*	8.2µM*	9.9%	1.9%	13.4%
Cc1cccc(OCCC(=O)Nc2ccc(F)c(Cl)c2)c1	-84.1*	-7.2%	-0.3%	-0.3%	-3.1%	0.9%
COc1ccc2[nH]c(=O)c(CN(Cc3ccccc3OC)Cc3nnnn3CC3CCCO3)cc2c1 (stereo unspecified)	?	?	23.1µM*	-15.8%	3.6%	-2.9%
Cc1csc(NC(=O)CSc2ccccc2)n1	/	/	/	/	/	-25.7%
Cc1ccc(NC(=O)c2cc3ccccc3o2)cc1Cl	-51.9*	?	?	-17.1%	-11.6%	8.3%
CCOc1cc(N2CCOCC2)c(OCC)cc1NC(=O)c1c(-c2ccccc2Cl)noc1C	-2.6	7.31µM*	10.3µM*	-5.3%	-27.6%	3.4%
COc1ccc(Cn2c(C(C)C)nc3sc4ccccc4c(=O)c3c2=O)cc1	?	11.6µM*	?	3.6%	3.2%	0.0%
